Sampled rows, rich in hits. Any-hit rate of the full collection: about 12%.
Sfp inh: Sfp phosphopantetheinyl transferase inhibition; Q9F4F7; Biochemical Sfp PPTase activity, qHTS; Potency, µM, hits mostly inhibitors; actives 3.5% (n = 310,000);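 also: the enzyme is Sfp with the accession as filed and its product quenches rhodamine fluorescence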
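Buffer: 50 mM Hepes-Na pH 7.6, 10 mM MgCl2, 0.01% Nonidet P-40, 0.01% BSA. Enzyme 15 nM, pre-exposed to compound 15 min; substrates then added and fluorescence change tracked over 30 min.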
JMJD2A Tudor: blocks the human JMJD2A Tudor domain; actives 4.4% (n = 390,000); Potency, µM (series often up to 114 µM), most hits filed as inhibitors; AID 504339; O75164; AlphaScreen JMJD2A-Tudor / H3K4me3 peptide binding; also: nearly all actives have a fitted effect of over 50% in size
G9a inh: inhibitors of human histone lysine methyltransferase G9a; Potency, µM (highest dose often 102 µM), hits mostly inhibitors; Q96KQ7; G9a H3K9 monomethylation, AlphaScreen, 2 h; AID 504332; actives 8.8% (n = 350,000); also: nearly all actives have a fitted effect of over 75% in size
Target sequence (Q96KQ7 913-1193 limits assumed): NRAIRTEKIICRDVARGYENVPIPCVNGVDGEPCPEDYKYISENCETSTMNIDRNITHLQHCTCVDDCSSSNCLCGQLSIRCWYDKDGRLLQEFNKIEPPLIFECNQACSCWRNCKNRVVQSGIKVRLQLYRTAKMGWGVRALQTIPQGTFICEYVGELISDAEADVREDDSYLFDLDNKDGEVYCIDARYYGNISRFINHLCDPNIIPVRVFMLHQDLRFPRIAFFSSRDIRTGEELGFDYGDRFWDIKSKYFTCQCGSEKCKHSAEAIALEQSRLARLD
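Using a bead-based AlphaScreen, monomethylated H3K9 product from 2 h room-temperature reactions (G9a 20 nM, peptide 500 nM, SAM 20 uM) was detected with 0.5 ug/mL rabbit anti-H3K9me1 antibody.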
BAZ2B block: blocks human BAZ2B; Q9UIF8; AlphaScreen BAZ2B-H3K14Ac peptide displacement; Potency, µM (highest dose often 114 µM), actives largely listed as inhibitors; actives 4.4% (n = 360,000); AID 504333; also: nearly all actives have a fitted effect of over 60% in size
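Multi-concentration screen (max 110 uM) measuring displacement of acetylated histone H3 peptide from BAZ2B by AlphaScreen, using 50 nM protein, 50 nM peptide and 10 ug/mL streptavidin donor plus Ni-chelate acceptor beads.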
L3MBTL1 block: blocks human L3MBTL1; actives 0.66% (n = 230,000); AID 485360; Potency, µM (titrated, usually from 57.1 µM), hits mostly inhibitors; AlphaScreen L3MBTL1–H3K9me1 peptide binding; also: nearly all actives have a fitted effect of over 60% in size
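Read-out is AlphaScreen signal from streptavidin donor and nickel chelate acceptor beads (10 ug/mL final each) bridging L3MBTL1 (50 nM) and biotinylated K9-monomethylated H3(1-15) peptide (75 nM), after 30 min compound exposure at room temperature.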
HP1b chromo inh: inhibitors of HP1-beta chromodomain binding to methylated histone tails; AlphaScreen HP1-beta / biotin-H3K9me3 peptide binding; actives 0.56% (n = 390,000); Potency, µM (highest dose often 114 µM), actives largely listed as inhibitors; AID 540317; P83916; also: nearly all actives have a fitted effect of over 70% in size
Target sequence (P83916 whole entry, looked up): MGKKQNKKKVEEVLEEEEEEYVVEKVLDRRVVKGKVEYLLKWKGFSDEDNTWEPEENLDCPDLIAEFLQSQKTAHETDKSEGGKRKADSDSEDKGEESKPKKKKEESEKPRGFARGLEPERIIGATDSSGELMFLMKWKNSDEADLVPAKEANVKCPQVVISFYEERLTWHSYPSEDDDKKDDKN
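Compound inhibition of the preformed complex between 50 nM HP1-beta and 50 nM biotinylated H3K9me3 peptide was read by AlphaScreen. Buffer was PBS pH 7.4 with 0.01% Tween-20. Incubations ran 30 min at room temperature, with 10 ug/mL donor/acceptor beads.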
A number is an active result; . = inactive; ? = inconclusive; / = no result given; [ ] = another dose, or the depositor's remark. Calls follow the shape of the dose curve; as a rule, active = well fitted curve in the direction sought with a large enough effect; inconclusive = small, poorly fitted or top-dose-only effect, or another doubt; inactive = no such curve, though single readings can be large; an effect the other way counts as inactive or inconclusive.

SMILES	Sfp inh	JMJD2A Tudor	G9a inh	BAZ2B block	L3MBTL1 block	HP1b chromo inh
O=C(O)COc1ccc(/C=C2\SC(=Nc3ccccc3)N(c3ccccc3)C2=O)cc1	.	.	.	.	/	.
COc1ccc(S(=O)(=O)N(CC(=O)NCCSc2ccc(C)cc2)c2ccc(C)cc2)cc1	/	.	.	.	/	.
COc1ccc(C(=O)NCCSc2ccccc2)cc1OC	.	11µM	.	.	.[11.4 µM]	.
CC(O)(c1ccc(Cl)cc1)c1ccc(Cl)cc1	.	/	/	/	/	/
Cc1ccc(N(CC(=O)N2CCN(Cc3ccccc3)CC2)S(C)(=O)=O)cc1C	.	.	.	.	.	.
CCn1c(SCC(=O)NCCc2ccccc2)nc2sc3c(c2c1=O)CCN(C)C3	.	.	?	.	.	.
CNc1c(NC(=O)c2ccc(OC)c(OC)c2)c(=O)oc2ccccc12	/	.	.	.	/	.
COc1ccccc1OCC(=O)Nn1c(=S)[nH]c2ncccc2c1=O	.	.	.	.	.	.
O=C(O)c1cccc(N/N=C/c2ccc(F)c(F)c2)c1	.	.	7.9µM	.	.	.
O=C(CN1CCN(S(=O)(=O)c2ccccc2F)CC1)N1CCc2ccccc2C1	/	0.79µM	/	/	.	.
O=C(NCc1ccccc1Cl)[C@@H]1CCCN1S(=O)(=O)c1ccc(Cl)cc1	/	.	/	/	.	.
FC(F)(F)c1ccccc1/C=N/n1c(COc2ccccc2)n[nH]c1=S	50.1µM	?	20µM	?	/	?
Cc1oc(=O)oc1CN1CCN(c2cc3c(cc2F)c(=O)c(C(=O)O)c2n3C(C)S2)CC1 (stereo unspecified)	.	/	.	/	/	/
COC(=O)c1sccc1NC(=S)Nc1cc(C)cc(C)c1	.	.	.	.	.	.
Cc1ccc(S(=O)(=O)N2CCCc3cc(NS(=O)(=O)c4cccc(Cl)c4)ccc32)cc1	/	.	.	.	/	.
O=C(CSc1nc2c(cnn2-c2cccc(Cl)c2)c(=O)[nH]1)NCCC1=CCCCC1	/	.	.[12.7 µM]	.	.	.
CC(=O)C1=C(O)C(=O)N(c2cccc(Br)c2)C1c1ccc(Br)cc1 (stereo unspecified)	.	.	?	.	.	.
COc1cccc(CNc2ccc3[nH]c(=O)[nH]c3c2)c1OCc1ccccc1F	.	45µM	45µM	28µM	?	32µM
CCc1ccccc1NC(=O)CN1CCN(C(=O)CNC(=O)Cc2cccc3ccccc23)CC1	/	.	?	.	.	.
COc1ccc(CC(=S)N2CCOCC2)cc1	15.8µM	.	?	.	.	?
O=c1c2ccccc2cnn1Cc1n[nH]c(=S)n1-c1ccc(Cl)cc1	.	22.4µM	1.78µM	.	.	.
Cc1cccc(CCNC(=O)CC2C(=O)NCCN2Cc2ccccc2C)n1 (stereo unspecified)	.	.	50µM	.	/	.
Cc1ccc(-c2cc(C(F)(F)F)c(C#N)c(=O)[nH]2)cc1	.	.	.[2.33 µM]	.	.	.
CCCCC[C@H](O)/C=C/C=C/C=C/[C@@H](O)C/C=C\CCCC(=O)O	.	/	/	/	/	/
O=C(c1cnc(N2CCCCC2)c2ccccc12)N1CCN(c2ccc(Cl)cc2)CC1	/	.	.	.	/	.
SMILES	Sfp inh	JMJD2A Tudor	G9a inh	BAZ2B block	L3MBTL1 block	HP1b chromo inh
O=C1C=C[C@@H](O)[C@@H]2[C@H]3C(=O)N(c4ccc(F)cc4F)C(=O)[C@@H]3CC[C@@H]12	.	/	/	/	/	/
O=[N+]([O-])c1cccc(S(=O)(=O)NCCOc2cccc3cccnc23)c1	.	.	.	.	/	.
O=C(NNc1ccccc1[N+](=O)[O-])Nc1ccc(Cl)c(Cl)c1	.	.	7.1µM	?	.	.
CN(CC(=O)Nc1cccc(F)c1)C(=O)c1ccc(-c2cccc(C(F)(F)F)c2)o1	/	.	18µM	.	.	.
O=C1/C(=C/c2ccncc2)SC(=S)N1Nc1ccccc1	?	?	32µM	?	.	?
Clc1cccc(C=NC=Nc2cccc(Cl)c2)c1	.	/	/	/	/	/
CCN(CC)S(=O)(=O)c1ccc2c(c1)N(CC(=O)NCCCN1CCN(c3cc(Cl)ccc3C)CC1)C(=O)CO2	/	?	.	.	/	.
O=C(Nc1ccc(-c2nc3ccccc3o2)c(O)c1)c1cc(-n2cnnc2)ccc1Cl	.	.	.[12.7 µM]	.	/	.
COc1ccccc1CNc1ncncc1-c1ccc2c(c1)OCO2	.	/	.[0.501 µM]	/	/	/
CCn1c(/C=C/c2c[nH]c3ccccc23)nc2ccccc2c1=O	.	56µM	.	.	.	.
COC(=O)C1CC23C=CCN4CCC5(c6ccccc6NC15C2C)C43 (stereo unspecified)	.	?	40µM	.	/	.
Cc1csc2nc(CN3CCN(CC(=O)N(C)C)CC3)cc(=O)n12	.	.	45µM	.	/	.
S=c1[nH]nc(-c2ccc(Br)o2)n1Cc1ccccc1	.	32µM	?	.	/	.
COc1ccc(CCNCC(O)c2ccccc2)cc1 (stereo unspecified)	.	5.01µM	14.1µM	56.2µM	.	.
Cc1sc2nc(C3CC3)nc(N3CCN(C(=O)c4ccccc4F)CC3)c2c1C	.	.	45µM	.	/	.
NC(=O)c1ccc(NC(=O)c2cncn2-c2ccccc2)cc1	.	?	.	.	/	.
COc1ccc(Cl)cc1NC(=O)c1nn(-c2ccc(C)cc2)c(=O)n(C)c1=O	/	.	.	.	/	.
N#CCCN(C(=S)NC(=O)c1cccs1)c1ccccc1F	/	?	3.98µM	?	.	?
Cc1cccc(Cn2cccc2CNS(=O)(=O)c2ccccc2F)c1	/	.	.[12.7 µM]	.	/	.
C#CCOCCOCCOCCNc1nc(N2CCN(C(=O)[C@H](CCC(=O)O)n3cc(C(N)[C@H](C)CC)nn3)CC2)nc(N2CCN(C(=O)[C@H](CCC(=O)O)n3cc(C(N)[C@H](C)CC)nn3)CC2)n1 (stereo partly specified)	.	?	.[12.7 µM]	79.4µM	.	.
CCC(=O)OCOc1ccc(/C=C2/CCC(CN(C)C)C2=O)cc1 (stereo unspecified)	/	89.1µM	/	/	/	?
CC(c1ccccc1)n1c(Cn2ncc3ccccc3c2=O)n[nH]c1=S (stereo unspecified)	.	31.6µM	3.55µM	.	.	.
CCOC(=O)c1cccc(NS(=O)(=O)c2c(C)nc3sc(C)cn3c2=O)c1	/	.	.	.	/	.
CCOC(=O)N1CCN(C(=O)c2cccc(NS(=O)(=O)c3ccc(F)c(F)c3)c2)CC1	.	.	.	.	.	.
COc1cccc(-n2c(SC)nnc2-c2cnccn2)c1	.	.	.	.	.	.
COc1ccc(NC(=O)CN(C)C(=O)c2cccc(S(=O)(=O)Nc3ccccc3Cl)c2)cc1	/	.	.[2.33 µM]	.	.	.
COC(=O)c1sc(NC(=O)c2ccco2)c(C#N)c1C	40µM	.	35µM	.	/	.
CCOC(=O)CC(NS(=O)(=O)c1ccc2[nH]c3c(c2c1)CCCC3)c1ccccc1Cl (stereo unspecified)	/	35.5µM	6.31µM	35.5µM	/	?
CN(CC(=O)Nc1cccc(F)c1)C(=O)CCc1nc2ccccc2c(=O)[nH]1	/	.	45µM	.	.	.
CCOC(=O)CCn1c(=O)c2cccn2c2cccnc21	/	.	.	.	/	.
